Drawing on PubChem BioAssay (NCI), this text covers growth for nine molecules.

The panel holds about 83,000 compounds, 20% with a hit somewhere; the sample as a whole holds those more often.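 Cells were grown in 96-well plates and exposed to the test compound at a single concentration for 48 hours; results are reported as percent growth, with values below 10 considered active.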 A number with no mark means an inactive call. Activity calls are given as the source filed them.

Test systems include DU-145 prostate; K-562 leukemia; MALME-3M melanoma; MDA-MB-231 breast; SF-268 CNS; SF-295 CNS; SF-539 CNS; UACC-257 melanoma; M14 melanoma; HCT-15 colon; HT29 colon; SNB-75 CNS; SNB-19 CNS; PC-3 prostate; SK-MEL-5 melanoma; UACC-62 melanoma; LOX IMVI melanoma; SK-MEL-28 melanoma; RXF 393 renal; U251 CNS.
Test in all cases: NCI-60 one-dose screen, 48 h (100 = growth as untreated, 0 = no growth, -100 = all killed)
Settings in all cases: 10 µM unless noted

Take `O=C(N/N=C/c1ccc(O)cc1O)c1cccnc1`: the growth is 48.4% in the experiment with DU-145 prostate; 26.7% in the experiment on K-562 leukemia; 61.8% in the experiment with MALME-3M melanoma; 62.5% with MDA-MB-231 breast; 43.6% with SF-268 CNS; 15.6% in the experiment on SF-295 CNS. Moreover, the growth in the experiment on SF-539 CNS was 29.5%; with UACC-257 melanoma it was -3.63% (active); in the experiment with M14 melanoma it was 39.3%; in the experiment on HCT-15 colon, 30.7%; in the experiment with HT29 colon it was 46.1%; in the experiment on SNB-75 CNS it was 37.7%. In addition, the growth in the experiment with SNB-19 CNS is 70.5%; with PC-3 prostate, 53.2%; in the experiment on SK-MEL-5 melanoma, 39.3%; with UACC-62 melanoma it was 34.2%; with LOX IMVI melanoma it was 21.8%; in the experiment with SK-MEL-28 melanoma, 50.4%.
With `Cc1cc(Nc2nc(N3CCN(C)CC3)nc3ccccc23)n[nH]1`, the growth was 88% with DU-145 prostate; 57% with K-562 leukemia; 69% in the experiment on MALME-3M melanoma; 83.2% in the experiment with MDA-MB-231 breast; 67% in the experiment with SF-268 CNS; 74.4% in the experiment with SF-295 CNS. The growth is 76.3% in the experiment on SF-539 CNS; 82.9% with UACC-257 melanoma; 50.8% in the experiment on M14 melanoma; 56.5% in the experiment with HCT-15 colon; 61.5% in the experiment with HT29 colon; -15.8% (active) in the experiment on SNB-75 CNS. Further, the growth with SNB-19 CNS was 90.8%; in the experiment with PC-3 prostate, 71.6%; with SK-MEL-5 melanoma it was 89.9%; with UACC-62 melanoma it was 67.9%; with LOX IMVI melanoma, 73%; in the experiment on SK-MEL-28 melanoma, 68.8%.
As to `Cc1cc(Nc2nc(N3CCNCC3)nc3ccccc23)n[nH]1`, the growth with DU-145 prostate was 119%; with K-562 leukemia, 81.5%; in the experiment on MALME-3M melanoma, 80.4%; with MDA-MB-231 breast, 103%; with SF-268 CNS, 90.6%; in the experiment with SF-295 CNS, 88%. The growth is 79.4% in the experiment on SF-539 CNS; 87.1% in the experiment with UACC-257 melanoma; 92.5% in the experiment with M14 melanoma; 70.5% in the experiment on HCT-15 colon; 82.1% in the experiment on HT29 colon; -16.6% (active) in the experiment with SNB-75 CNS. Besides, the growth with SNB-19 CNS is 101%; in the experiment with PC-3 prostate, 80.8%; with SK-MEL-5 melanoma, 95.8%; in the experiment on UACC-62 melanoma it was 74.6%; in the experiment with LOX IMVI melanoma, 88.6%; in the experiment on SK-MEL-28 melanoma, 86%.
In the case of `CCCCCCCCCCCCS(=O)CC(C)O` (stereo not given), the growth in the experiment on DU-145 prostate was 126%; in the experiment on K-562 leukemia, 103%; with MALME-3M melanoma it was 116%; with MDA-MB-231 breast it was 104%; in the experiment on SF-268 CNS, 139%; with SF-295 CNS, 100%. Also, the growth with SF-539 CNS was 97.2%; in the experiment with UACC-257 melanoma it was 94.7%; in the experiment with M14 melanoma, 107%; in the experiment with HCT-15 colon, 104%; in the experiment on HT29 colon, 110%; in the experiment on SNB-75 CNS, 78.3%. Besides, the growth in the experiment with SNB-19 CNS is 98.6%; in the experiment with PC-3 prostate, 99.3%; in the experiment with SK-MEL-5 melanoma it was 103%; with UACC-62 melanoma it was 92.6%; in the experiment on LOX IMVI melanoma it was 111%; with SK-MEL-28 melanoma, 102%.
Regarding `COc1cccc2c1C(=O)c1c(O)c3c(c(O)c1C2=O)C[C@@](O)(/C(C)=N/NC(=O)c1ccc(Cl)cc1)C[C@@H]3OC1CC(N)C(O)C(C)O1` (stereo not given in full), the growth in the experiment on DU-145 prostate was -0.501% (active); in the experiment with K-562 leukemia it was -19.5% (active); in the experiment with MALME-3M melanoma, -74.6% (active); with MDA-MB-231 breast, -1.48% (active); in the experiment on SF-268 CNS, -54.8% (active); in the experiment on SF-295 CNS, -60.4% (active). Further, the growth was -45.5% (active) with SF-539 CNS; -57.1% (active) in the experiment with UACC-257 melanoma; -60% (active) in the experiment with M14 melanoma; 16.4% in the experiment on HCT-15 colon; -42.6% (active) in the experiment with HT29 colon; -84.3% (active) in the experiment on SNB-75 CNS. For the same molecule, the growth was 5.54% (active) in the experiment with SNB-19 CNS; -36.5% (active) with PC-3 prostate; -45.2% (active) in the experiment with SK-MEL-5 melanoma; -72.8% (active) in the experiment with UACC-62 melanoma; -44.6% (active) in the experiment with LOX IMVI melanoma; -32.3% (active) in the experiment on SK-MEL-28 melanoma.
Take `O=c1c2cccc3c(Nc4ccccn4)ccc(c32)c2nc3ccccc3n12`: the growth with DU-145 prostate is 91.8%; in the experiment on K-562 leukemia it was 46.5%; in the experiment with MALME-3M melanoma it was 86.3%; with MDA-MB-231 breast it was 70.6%; in the experiment with RXF 393 renal, 108%; with SF-268 CNS it was 87.2%. For the same molecule, the growth in the experiment with SF-539 CNS is 85.7%; with M14 melanoma, 91%; in the experiment on HCT-15 colon, 59.2%; with HT29 colon, 64.6%; in the experiment with SNB-75 CNS it was 78.6%; with SNB-19 CNS, 89.9%. For the same molecule, the growth is 64% with PC-3 prostate; 51.8% in the experiment on SK-MEL-5 melanoma; 64.3% in the experiment on UACC-62 melanoma; 69.6% in the experiment with LOX IMVI melanoma; 101% with SK-MEL-28 melanoma.
For the molecule `Cc1noc(C)c1-c1cc(O)cc(C(O)c2ccccc2)c1` (stereo not given), the growth with DU-145 prostate was 87.5%; with K-562 leukemia, 42.1%; with MALME-3M melanoma it was 60%; in the experiment with MDA-MB-231 breast it was 62.4%; in the experiment on SF-268 CNS it was 71.5%; with SF-295 CNS, 42.5%. In addition, the growth in the experiment on SF-539 CNS was 62.5%; in the experiment with UACC-257 melanoma it was 40.4%; with M14 melanoma, 56%; in the experiment on HCT-15 colon, 36.7%; with HT29 colon, 34.6%; with SNB-75 CNS it was -13.2% (active). The growth is 52.7% in the experiment on SNB-19 CNS; 48.4% with PC-3 prostate; 54.2% in the experiment with SK-MEL-5 melanoma; 31.6% in the experiment on UACC-62 melanoma; 27.3% with LOX IMVI melanoma; 61.2% with SK-MEL-28 melanoma.
As for `CNC(=S)N/N=C/CSC/C=N/NC(=S)NC`, the growth with DU-145 prostate is 88.5%; in the experiment on K-562 leukemia, 15.8%; in the experiment on MALME-3M melanoma, 72%; with MDA-MB-231 breast it was 83.4%; with SF-268 CNS, 102%; in the experiment on SF-295 CNS, 108%. The growth in the experiment on SF-539 CNS was 105%; with UACC-257 melanoma, 67.7%; in the experiment with M14 melanoma it was 92.5%; in the experiment with HCT-15 colon, 87.8%; with HT29 colon, 24.4%; in the experiment on SNB-75 CNS, 88.1%. Moreover, the growth is 101% with SNB-19 CNS; 57% in the experiment on PC-3 prostate; 81.1% in the experiment with SK-MEL-5 melanoma; 89.2% with UACC-62 melanoma; 84.6% with LOX IMVI melanoma; 99.3% in the experiment with SK-MEL-28 melanoma.
On to `COc1cc(C2CC(=O)Nc3c2c(C)nn3-c2nc3ccccc3[nH]2)cc(OC)c1OC` (stereo not given), for which the growth in the experiment with DU-145 prostate was 119%; in the experiment on K-562 leukemia, 99.7%; in the experiment on MALME-3M melanoma, 106%; with MDA-MB-231 breast it was 91.6%; in the experiment with RXF 393 renal it was 89.8%; in the experiment with SF-268 CNS, 112%. Also, the growth in the experiment on UACC-257 melanoma is 96.7%; in the experiment on M14 melanoma, 92.3%; with HCT-15 colon, 101%; in the experiment with HT29 colon, 109%; in the experiment with SNB-75 CNS, 86.9%; in the experiment on SNB-19 CNS, 93.4%. Moreover, the growth in the experiment on U251 CNS is 102%; with PC-3 prostate, 75.2%; in the experiment on SK-MEL-5 melanoma it was 99.7%; in the experiment with UACC-62 melanoma it was 97.2%; in the experiment on SK-MEL-28 melanoma, 103%.
